Test results reported in PubChem BioAssay AID463173 (ICCB-Longwood Screening Facility, Harvard Medical School, 2010).
In all, about 52,000 compounds went through this assay and about 4,300 (8.3%) were called active. This excerpt belongs to a sample that is enriched for actives. Values without a mark were called inactive. Rule as the data show it: active = survival mostly below about 52% (no sharp cut-off); inactive = mostly above about 56%.

The compounds below were run on DeltatarO mutant (assay: S. aureus survival, RN4220 and DeltatarO strains – OD600, teichoic acid synthesis inhibitors, primary screen (AID 463173)). Settings: S. aureus RN4220 wild type/DeltatarO growth, OD600, 18 h, hits give low values, screened at 18.75 µg/mL (by protocol).

In order of falling survival:
1. Cc1c(C(=O)N2CCC(C)CC2)c(S(=O)(=O)NCc2ccc(Cl)cc2)c(C)n1C  128%
2. Cc1ccc(-c2noc(CSc3nnc(C)n3-c3ccc(C)cc3)n2)cc1  101%
3. CCOc1ccc(-c2nnc(SCC(=O)NCCc3ccc(OC)c(OC)c3)nc2-c2ccc(OCC)cc2)cc1  98%
4. COc1ccc(-c2noc(CSc3nnc(-c4ccncc4)n3-c3ccc(OC)cc3)n2)cc1  92%
5. CCc1cccc(C)c1NC(=O)Cn1cc2c(n1)CCCCC2  90%
6. O=C(CNCC1CCCCC1)Nc1cccc(F)c1  88%
7. Cc1cc(NC(=O)CSc2nc(-c3ccccc3F)nc3c2c(=O)n(C)c(=O)n3C)no1  86%
8. COC(=O)c1ccccc1NC(=O)C1CCCN(c2ncnc3onc(C)c23)C1 (stereo not given)  80%
9. O=C(Nc1c(C(=O)N2CCN(c3ccccc3F)CC2)oc2ccccc12)c1ccc(Br)o1  80%
10. CCOc1ccc(OCC)c(NC(=O)c2cnn(-c3ccc(F)cc3)c2-n2cccc2)c1  80%
11. COc1ccc(-c2noc(CSc3nnc(C)n3-c3ccc(OC)cc3)n2)cc1  77%
12. O=C(O)CCCc1nc2ccccc2s1  75%
13. CC(C)Oc1ccc(C(=O)Nc2nonc2-c2ccc(OC(C)C)cc2)cc1  75%
14. COc1ccc(-c2noc(CSc3nnc(-c4ccncc4)n3-c3ccccc3)n2)cc1  70%
15. COc1cc(CNC(=O)c2ccc3c(c2)N(C)C(=O)C2CCCCN32)cc(OC)c1OC (stereo not given)  69%
16. C#CCn1c(O)c(N=NC(=O)c2ccccc2-n2cccc2)c2ccccc21  60%
17. COc1ccc(-n2c(SCc3nc(-c4ccc(C)cc4)no3)nnc2-c2ccncc2)cc1  57%
18. Cc1ccc2c(c1)N(C(=O)CCC(=O)Nc1ccc(F)cc1F)CC(C)O2 (stereo not given)  56%
19. COc1ccc(-c2noc(CSc3nnc(-c4ccncc4)n3-c3ccc(C)cc3)n2)cc1  55%
20. CCCn1c(SCc2nc(-c3ccc(OC)cc3OC)no2)nnc1-c1ccc(Cl)cc1  53%
21. CCCn1c(SCc2nc(-c3ccccc3C)no2)nnc1-c1ccc(Cl)cc1  47%

`Cc1ccc(-n2c(SCc3nc(-c4ccc(Cl)cc4)no3)nnc2-c2ccncc2)cc1` was tested, and the survival was 37% (active).
With `COc1ccc(-c2noc(CSc3nnc(C)n3-c3ccc(C)cc3)n2)cc1` the survival was 57% (active).
For `CCCn1c(SCc2nc(-c3ccccc3OCC)no2)nnc1-c1ccc(Cl)cc1`, the survival was 43% (active).
With `COc1ccc(-n2c(SCc3nc(-c4ccc(Cl)cc4)no3)nnc2-c2ccncc2)cc1` the survival was 49% (active).
